Test results taken from the supplement of paper PMC4100887.
Structures can show the parent of a compound that is named as a salt. ± gives the standard deviation of the averaged measurements.

Key:
IMR-90 = test: relative cell viability (ATPlite) vs untreated control (fraction); higher = less toxic; conditions: 1 µM; 72 h
K562 [1] = test: as above; conditions: 1 µM; 72 h
K562 [2] = test: relative cell viability (ATPlite) vs untreated control, with imatinib (fraction); higher = less toxic; conditions: 1 µM; 72 h; imatinib 0.125 µM

| Compound | relative cell viability (IMR-90) | relative cell viability (K562 [1]) | relative cell viability (K562 [2]) |
| --- | --- | --- | --- |
| O=C1NC(=O)c2c1c1c3ccccc3[nH]c1n1cncc21 [Isogranulatimide] | 1.01 ± 0.063 | 0.837 ± 0.077 | 0.773 ± 0.049 |
| O=C1c2ccccc2-c2nc3nnnn3nc21 [PDK1/Akt/Flt Dual Pathway Inhibitor] | 0.856 ± 0.069 | 0.028 ± 0.0014 | 0.0249 ± 0.0025 |
| COc1nccc(-c2c(-c3ccc(F)cc3)ncn2C2CCC(O)CC2)n1 (stereo not given) | 0.964 ± 0.038 | 0.86 ± 0.11 | 0.794 ± 0.067 |
| Cc1ccc(NC2=CC(=O)c3sc(C)nc3C2=O)cc1 [Cdk4 Inhibitor III] | 0.997 ± 0.032 | 0.782 ± 0.1 | 0.685 ± 0.14 |
| NCCCn1cc(C2=C(c3c[nH]c4ccccc34)C(=O)NC2=O)c2ccccc21 [Bisindolylmaleimide III, Hydrochloride] | 1.06 ± 0.088 | 0.88 ± 0.058 | 0.776 ± 0.042 |
| COc1cc2c(cc1OC)-c1[nH]nc(Nc3cccc(F)c3)c1C2 [PDGF Receptor Tyrosine Kinase Inhibitor IV] | 0.43 ± 0.07 | 0.0468 ± 0.0021 | 0.0404 ± 0.0032 |
| COc1cc2ncnc(N3CCN(C(=O)Nc4ccc(Oc5ccccc5)cc4)CC3)c2cc1OC [PDGF Receptor Tyrosine Kinase Inhibitor III] | 1.01 ± 0.086 | 0.736 ± 0.03 | 0.649 ± 0.029 |
| Cn1c(O)c(-c2[nH]c3ccccc3c2N=O)c2ccc(Br)cc21 [GSK-3 Inhibitor IX, Control, MeBIO] | 0.976 ± 0.047 | 0.964 ± 0.014 | 0.8454 ± 0.0073 |
| CC(C)n1cnc2c(NCc3ccccc3O)nc(NCCCO)nc21 [Cdk Inhibitor, p35] | 1.04 ± 0.054 | 0.855 ± 0.056 | 0.779 ± 0.03 |
| COc1cc(SC)ccc1C(=O)N1CCC(Cc2ccccc2)CC1 [p38 MAP Kinase Inhibitor VI, JX401] | 1.03 ± 0.094 | 0.807 ± 0.042 | 0.716 ± 0.023 |
